PubChem BioAssay AID1063 (University of Pittsburgh Molecular Library Screening Center, 2008)
Out of some 200,000 compounds screened, about 18,000 (9%) were called active. The list comes from a sample in which actives are over-represented; it also holds similar structures and randomly drawn compounds. Unmarked numbers belong to inactive results. Rule as the data show it: active = inhibition above about 50%; inactive = the rest.

Test: Leishmania major promastigote growth inhibition, primary screen (AID 1063);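 also: promastigotes grown with compound for 44 hours at 28 °C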
Settings: Leishmania major promastigotes, resazurin fluorescence viability; at 10 µM; hits give high values
Compound CCN1CCN(C(=O)c2ccccc2N(C)S(=O)(=O)c2ccc(C)cc2)CC1 has an inhibition of -0.79%. For CC1(C)Cc2c(C#N)c(SCc3nc4ccccc4[nH]3)nc(N3CCOCC3)c2CO1, the inhibition was 34.1%. Compound Cc1cccc(NS(=O)(=O)c2ccc(C)c(C(N)=O)c2)c1 has an inhibition of -3.69%. COC(=O)c1cc(NC(=O)CN2CCN(C(C)=O)CC2)cc(C(=O)OC)c1 gave an inhibition of 2.15%. With CCN(CC)CCNc1nc(-c2ccc(OC(F)F)cc2)c(C)s1 the inhibition was 99.4% (active). In the case of N#Cc1ccc(-c2nc3cc(C#N)c(C#N)cc3nc2-c2ccccc2)cc1C#N, the inhibition is reported as 59% (active). Compound CCc1cc(CNC(=O)CC2C(=O)NCCN2CC2CCCCC2)on1 (centres undefined) has an inhibition of -6.55%. S=C(Nc1ccc(Br)cc1Cl)N1CCC2(CC1)OCCO2 showed an inhibition of -4.82%. Work on Cn1c(=O)c2c(nc(SCC(=O)Nc3ccccc3N3CCCCC3)n2C)n(C)c1=O yielded an inhibition of 31%. Work on Cc1ccccc1-c1nnc(SCC(=O)NCc2ccc3c(c2)OCO3)n1C yielded an inhibition of -5.07%. With CCS(=O)(=O)N1Cc2ccccc2CC1C(=O)Nc1nc2ccc(F)cc2s1 (centres undefined) the inhibition was 19.1%. Cn1nnnc1-c1cc(Cl)cc(Cl)c1 showed an inhibition of 5.35%. O=C(N/N=C/c1ccco1)c1ccc(C(=O)N/N=C/c2ccco2)o1 showed an inhibition of -1.3%. Work on COc1ccc(C)cc1NC(=O)CSc1nnc(CC(=O)Nc2ccccc2F)n1C yielded an inhibition of -0.88%. O=C(CSc1nc2ccc([N+](=O)[O-])cc2[nH]1)c1ccc(Cl)cc1 gave an inhibition of -1.01%. CCc1ccc(NC(=O)Nc2ccncc2)cc1 showed an inhibition of 24.8%. Cc1cc(C)n2nc(SCC(=O)NC(=O)NCc3ccco3)nc2n1 gave an inhibition of -4.34%. With Cc1nc(C)c(C(=O)N(c2ccc(C)c(C)c2)C(C(=O)NCc2ccco2)c2ccccc2)s1 (centres undefined) the inhibition was -1.53%. COc1ccc(C)cc1NC(=O)c1ccc(-c2ccc(C(C)=O)cc2)o1 gave an inhibition of -4.3%. CC(C)C(=O)NC(NC(=S)NC1CCS(=O)(=O)C1)C(Cl)(Cl)Cl (centres undefined) gave an inhibition of -3.47%. With Cc1cccc(-c2ncc(CN3CCC(CO)(CCCc4ccccc4)CC3)cn2)c1 the inhibition was 15.9%. With COc1ccc(-n2cnc3cc(NCc4ccco4)ccc32)cc1 the inhibition was 90.2% (active). COc1cccc(C(=O)Nc2cccnc2)c1OC gave an inhibition of -4.33%. For O=[N+]([O-])c1cc(S(=O)(=O)N2CCCC2)ccc1NN=C1CCCC1, the inhibition was 72.8% (active). COc1cc(OC)cc(C(=O)OCC(=O)Nc2sccc2C(N)=O)c1 gave an inhibition of 18.3%. O=C(c1cn(-c2ccccc2)nc1-c1cccnc1)N1CCCCC1 gave an inhibition of -1.11%. Work on CCNC(=O)COC(=O)/C=C/c1c(C)nn(Cc2cccc(OC)c2)c1Cl yielded an inhibition of -3.81%. Work on COc1cc(NS(=O)(=O)c2ccc(NC(=O)c3ccc(S(=O)(=O)N4CCCCC4)cc3)cc2)ncn1 yielded an inhibition of -2.97%. In the case of C/C(N)=C(/C#N)C(=O)COC(=O)C1CCN(C(=O)c2ccc(Cl)cc2)CC1, the inhibition is reported as -2.84%. With Cc1cc(C)cc(C(=O)NC2C(=O)N3C(C(=O)O)=C(CSc4nnc(C)s4)CSC23)c1 (centres undefined) the inhibition was -0.22%. COc1ccc(C(=O)NC(=S)Nc2ccc(Cl)cn2)cc1OC gave an inhibition of -4.99%. In the case of Cc1ccc(NC(=O)CSc2nnc(COc3ccccc3C)o2)cc1, the inhibition is reported as -2.82%. Compound O=C(NCc1ccc(Cl)cc1)NCc1ccc(Cl)cc1 has an inhibition of -7.12%. In the case of CCN(CC)CCCSc1nc2ccccc2s1, the inhibition is reported as 70.2% (active). Work on O=C(CC1CCCCC1)NCc1ccc(F)cc1 yielded an inhibition of -12.7%. Work on COc1ccc(N2CCN(C(=O)CCSCc3ccccc3F)CC2)cc1 yielded an inhibition of 3.84%. NS(=O)(=O)c1ccc(NC(=S)NC(=O)c2cccnc2)cc1 gave an inhibition of -2.35%. C=CCNC(=O)CC12CC3CC(C1)CC(CC(=O)NCC=C)(C3)C2 showed an inhibition of -6.25%. With Cn1c(=O)cc(OCC(=O)N2CCN(c3ccccc3F)CC2)c2ccccc21 the inhibition was -1.08%. Work on C/C(=N\NC(=O)Cc1ccc(F)cc1)c1ccc(F)cc1 yielded an inhibition of -7.37%. With COc1cccc(CN2CCNC(=O)C2CC(=O)N(C)CCc2ccccn2)c1 (centres undefined) the inhibition was 1.29%. For N#C/C(=C/c1ccc(N2CCOCC2)o1)C(=O)N1CCOCC1, the inhibition was 54.5% (active). With c1ccc(CCn2nnnc2CN2CCN(C3CCCC3)CC2)cc1 the inhibition was 85.5% (active). CC(=O)Nc1ccc(Sc2ccccc2C(=O)N2CCCC2)cn1 gave an inhibition of -4.22%. With CCCOc1ccc(NC(=O)CC2C(=O)N(C)C(=S)N2Cc2ccc3c(c2)OCO3)cc1 (centres undefined) the inhibition was 3.31%. Work on O=[N+]([O-])c1cccc(/C([O-])=C(/C(=S)Nc2ccccc2F)[n+]2ccccc2)c1 yielded an inhibition of -0.54%. With COc1ccc(CC2(CO)CCN(Cc3cnn(C)c3)CC2)cc1 the inhibition was 91.4% (active). In the case of Cc1ccc(NC(=O)CSc2nc(CSc3ccc(C)cc3)cc(=O)[nH]2)cc1, the inhibition is reported as -2.59%. COc1cccc(OCCOc2cccc(/C=N/n3cnnc3)c2)c1 showed an inhibition of 3.61%. In the case of COc1ccc(/C=N/S(=O)(=O)c2ccccc2)cc1OC, the inhibition is reported as 0.14%. With OC(COc1ccc2c(c1)CCC2)CN1CCN(c2cccc(Cl)c2)CC1 (centres undefined) the inhibition was 98.7% (active). In the case of Cc1ccccc1CSCCNC(=O)c1ccc(Cl)c(S(=O)(=O)N2CCOCC2)c1, the inhibition is reported as 25.1%. For Cc1cc(C)c2nc3nc(C)cc(C)c3c(N)c2c1, the inhibition was 100% (active). Work on COc1cccc(C(=O)Nc2ccc(NC(=O)c3ccco3)cn2)c1 yielded an inhibition of 4.41%. CCc1nnc(NC(=O)C2CC(=O)N(c3ccc4c(c3)OCCO4)C2)s1 (centres undefined) gave an inhibition of -9.31%. CNc1nccc(-c2ccc(Cl)cc2)c1C#N showed an inhibition of -6.29%. O=C(CN1CCCCC1)Nc1ccccc1Cl gave an inhibition of -0.98%. For Cc1cccc(C)c1NC(=O)c1ccc(CN2CCc3ccccc3C2)cc1, the inhibition was 73.9% (active). Work on COc1ccc(N2CCN(CCCNC(=O)C3CCN(S(=O)(=O)N4CCOCC4)CC3)CC2)cc1 yielded an inhibition of -4.04%.
